Measurements published in PubChem BioAssay AID1259374 (The Scripps Research Institute Molecular Screening Center, 2018).
About 5,900 (0.91%) of roughly 650,000 compounds were called active. No stated cut-off is given here; in the data, active means inhibition above about 50%; inactive means the rest. For the sample, actives were picked, then their nearest neighbours and some compounds at random.

Target: Microphthalmia-associated transcription factor (Homo sapiens) (UniProt O75030)
Experiment: MITF inhibitors, primary screen, biochemical, AlphaScreen, human (AID 1259374);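 further: 0% = vehicle wells with protein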
Conditions: AlphaScreen MITF homodimerization, bead proximity signal; at 2.6 µM; stronger effect = higher value

Sequence of Microphthalmia-associated transcription factor (Homo sapiens) (O75030 whole entry, looked up): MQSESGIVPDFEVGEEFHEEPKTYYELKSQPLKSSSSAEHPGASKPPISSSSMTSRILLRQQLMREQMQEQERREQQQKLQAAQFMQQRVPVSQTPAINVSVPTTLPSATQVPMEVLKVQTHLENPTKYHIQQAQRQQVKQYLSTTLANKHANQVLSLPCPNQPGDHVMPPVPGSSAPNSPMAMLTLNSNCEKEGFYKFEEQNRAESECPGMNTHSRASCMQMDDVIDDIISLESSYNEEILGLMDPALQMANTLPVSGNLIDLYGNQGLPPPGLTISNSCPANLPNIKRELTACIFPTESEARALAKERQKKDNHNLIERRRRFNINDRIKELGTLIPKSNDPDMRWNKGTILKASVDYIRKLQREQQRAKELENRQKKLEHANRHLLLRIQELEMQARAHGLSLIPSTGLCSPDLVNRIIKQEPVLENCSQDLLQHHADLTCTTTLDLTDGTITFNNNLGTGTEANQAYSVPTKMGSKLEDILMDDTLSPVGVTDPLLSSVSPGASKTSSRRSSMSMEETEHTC

SMILES | inhibition
CCCCNC(=S)N/N=C/c1ccccc1OCC(=O)O | -2.56% (inactive)
COc1ccc(C2C(C(C)=O)=C(C)N=c3s/c(=C\c4cc(C)n(-c5ccc(Cl)cc5)c4C)c(=O)n32)c(OC)c1 (centres undefined) | 0.25% (inactive)
O=C(Cc1ccc(F)cc1)Nc1cnn(-c2cccc(C(=O)Nc3ccc(N4CCOCC4)cc3)c2)c1 | -19.1% (inactive)
CCOC(=O)CSc1nc2ccc(Cl)cc2n2cnnc12 | -5.55% (inactive)
Cc1cccc(CNc2ncnc3sc(C(=O)N(C)C4CCOC4)c(C)c23)n1 (centres undefined) | -1.76% (inactive)
N#Cc1ccc(OCC(=O)Nc2nc(-c3ccccn3)cs2)cc1 | 64.9% (active)
c1nc(SCc2ccc3c(c2)OCO3)c2[nH]cnc2n1 | 5.04% (inactive)
CN1CC(CO)O/C1=C(C#N)\C=C1\Nc2ccccc2C1=O (centres undefined) | 21.7% (inactive)
NC(=O)CCn1cc(/C=C2\Cc3ccccc3C2=O)c2ccccc21 | -5.7% (inactive)
O=C(CSc1nc2ccsc2c(=O)n1-c1ccc(Cl)cc1)N1CCCC1 | -8.93% (inactive)
c1ccc2c(-c3nc(Nc4ccc(N5CCOCC5)cc4)c4ncn(C5CCCCC5)c4n3)csc2c1 | 1.65% (inactive)
CCCC(C)C(=O)Nc1nc2c(s1)C(=O)CC(C)(C)C2 (centres undefined) | 6.86% (inactive)
Cc1ccnc(NC(c2ccccc2Cl)c2ccc3cccnc3c2O)c1 (centres undefined) | 22.3% (inactive)
CCN(CC)c1ccc(C2C3=C(CC(C)(C)CC3=O)Nc3ccccc3N2C(=O)Cc2ccccc2)cc1 (centres undefined) | 2.82% (inactive)
N=C1/C(=C\c2ccc([N+](=O)[O-])o2)C(=O)N=C2SC(N3CCOCC3)=NN12 | 74.2% (active)
COc1ccc(C(=O)N/N=C/c2ccc(O)c3ncccc23)cc1 | 100% (active)
Cc1nc(NC(=O)c2cc(Br)ccc2Cl)sc1C | 53.2% (active)
CCCCNC(=O)/C(=C/c1ccco1)NC(=O)c1ccccc1 | 5.66% (inactive)
COC(=O)C(C)CN1CCN(Cc2ccc3c(c2)OCO3)CC1 (centres undefined) | 78.9% (active)
O=C(Nc1cccc(Br)c1)N1CCC(CN2CCCC2)CC1 | 5.45% (inactive)

SMILES | inhibition
CCOc1cccc(C(=O)Nc2ccc3oc(-c4ccc(Cl)c(Cl)c4)nc3c2)c1 | 4.15% (inactive)
O=C(OCCN1CCOCC1)c1c(Cl)nc2sccn12 | 68.3% (active)
COc1ccc(-c2nc(C(=O)NC3CCN(Cc4ccccc4)CC3)cs2)cc1 | 9.55% (inactive)
CCOC(=O)CSC1=Nc2ccccc2C2=NC(C(C)C)C(=O)N12 (centres undefined) | 1.69% (inactive)
Cc1nc(-c2cncc(Br)c2)cc(N2CCC(O)CC2)n1 | 3.37% (inactive)
C[C@@H](OCc1ccccc1)[C@@H]1NC(=O)[C@H]2CN(C(=O)Nc3cccc(F)c3)CCN2C1=O | 75.3% (active)
COc1ccc(C(=O)N2CCc3c(nc(C)[nH]c3=O)C2)cc1Cn1nc(C)cc1C | 4.03% (inactive)
Oc1c(C(c2ccccc2Cl)N2CCOCC2)sc2nc(-c3ccco3)nn12 (centres undefined) | 11.9% (inactive)
COCCCn1c(SCC(=O)NC2CCCCC2)nnc1-c1ccccc1 | 8.3% (inactive)
COc1cccc(CN2CCC(C(=O)NCCc3ccccc3)CC2)c1 | 54.9% (active)
COc1cccc(CCNC(=O)CC2C(=O)NCCN2Cc2cccc(C(F)(F)F)c2)c1 (centres undefined) | 10.1% (inactive)
O=c1c2sc(=S)n(CCc3ccccc3)c2[nH]c(=S)n1Cc1ccco1 | -11.5% (inactive)
CCOC(=O)c1sc(=S)n(-c2cccc(C(F)(F)F)c2)c1N | -1.48% (inactive)
CCOc1ccc(CN2CCN(Cc3ccc(OCC)cc3)C(CCO)C2)cc1 (centres undefined) | 8.91% (inactive)
CCOc1cccc(/C=N/NC(=S)NCCN2CCOCC2)c1O | 63.2% (active)
CN1CCN(c2cc(NCCCC(=O)O)c3c4c(onc24)-c2ccccc2C3=O)CC1 | 10.3% (inactive)
O=C(c1ccccc1)c1cccc(NC(=O)C2CCCCC2)c1 | -1.02% (inactive)
CC(=O)c1ccc(N2CN=C3SCC(=O)N3C2)cc1 | 9.73% (inactive)
COc1cc(NC(=O)CSc2nnc(-c3ccoc3C)n2CC(C)C)cc(OC)c1 | 9.5% (inactive)
COc1cccc(N2C(=O)CC(N3CCN(C)CC3)C2=O)c1 (centres undefined) | 5.95% (inactive)

SMILES | inhibition
CCC(C)Oc1cccc(OCCN2CCN(C)CC2)c1 (centres undefined) | -22.9% (inactive)
Cn1c(=NC(=O)CCOc2ccccc2)sc2cc(Br)ccc21 | 3.97% (inactive)
COc1ccc(C(=O)CCNC(Cc2cnc[nH]2)C(=O)O)cc1 (centres undefined) | 34.2% (inactive)
Cc1cc(NC(=O)CSc2ccc(-c3ccccn3)nn2)no1 | 78.7% (active)
COCCNCC(=O)Nc1cccc(C)c1C | -3.31% (inactive)
Cc1nc2ccccc2n1CCc1noc(COc2ccccc2)n1 | 9.51% (inactive)
OCC1CCN(C2CCCN(Cc3cccc(-c4ccco4)c3)C2)CC1 (centres undefined) | 3.07% (inactive)
COc1ccc(Cn2nc(-c3ccncc3)oc2=O)cc1 | 3.66% (inactive)
CN1CCc2cc(CNC(=O)CC3C(=O)NCCN3CCc3ccccc3)ccc21 (centres undefined) | -15.3% (inactive)
COc1ccc(-c2nc3ccccc3[nH]2)cc1OC | 10.1% (inactive)
Cc1cc(NC(=O)Cc2ccccc2)n(-c2nc(C)c(C)c(=O)[nH]2)n1 | 24.5% (inactive)
COc1cc([N+](=O)[O-])ccc1NC(=O)/C=C/c1ccc(F)cc1 | 0.43% (inactive)
CCNC(=S)NNC(=O)c1cccc(S(=O)(=O)Nc2ccc(C)cc2C)c1 | 6.71% (inactive)
COc1cccc(CN2CCN(Cc3ccc(C(F)(F)F)cc3)CC2)c1OC | 77.8% (active)
Cc1cc(N2CCCC2)nc(Nc2ccc(NC(=O)c3c(F)cccc3Cl)cc2)n1 | 8.34% (inactive)
C=CCN1C(=O)/C(=C\c2cc(OC)ccc2OC)C(=O)NC1=S | 18.8% (inactive)
Cc1nc(NC(=O)c2ccoc2C)sc1C | 1.06% (inactive)
CC(C)N1CCC(N2CCN(Cc3cc(F)ccc3F)CC2CCO)CC1 (centres undefined) | 5.34% (inactive)
CC(C)(C)NC(=O)N1CCN(c2cc(N3CCCC3)ncn2)CC1 | 5.52% (inactive)
